Here are results for 39 molecules from PubChem BioAssay (NCI).

A short description of experiment [1]: NCI Yeast Anticancer Drug Screen. Data for the rad50 strain (AID 155).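 Further: 0% = growth of vehicle-only cultures of the same strain.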 The conditions noted are these: S. cerevisiae rad50 strain growth inhibition; at 50.0 µM; stronger effect = higher value. A digest of the protocol:
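Compounds were tested on a yeast strain with an engineered DNA damage repair alteration; the reported value is growth inhibition normalised to vehicle treatment.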

Experiment [2] can be described thus: NCI Yeast Anticancer Drug Screen. Data for the mec2-1 strain (AID 157). The conditions noted are these: S. cerevisiae mec2-1 strain, at 50.0 µM, stronger effect = higher value. In a few lines:
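Cells of the genetically defined mec2-1 yeast strain are incubated with test compound. Inhibition of growth is calculated against vehicle-treated controls.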

Experiment [3] in a line: NCI Yeast Anticancer Drug Screen. Data for the sgs1 mgt1 strain (AID 161).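 Further: 0% = growth of cultures given vehicle only.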 The conditions noted are these: S. cerevisiae sgs1 mgt1 strain, at 50.0 µM, stronger effect = higher value. A digest of the protocol: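 Mutant yeast exposed to compound; growth scored against vehicle-only wells.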
Experiment [4] is described as follows: NCI Yeast Anticancer Drug Screen. Data for the cln2 rad14 strain (AID 165).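 Further: 0% = growth equal to vehicle treated cultures.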 The conditions noted are these: S. cerevisiae cln2 rad14 strain, at 50.0 µM, stronger effect = higher value. A digest of the protocol:
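The screen exposed genetically defined yeast (cln2 rad14) to test compounds and scored growth inhibition relative to vehicle-treated controls.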

The nature of experiment [5]: NCI Yeast Anticancer Drug Screen. Data for the bub3 strain (AID 167). The conditions noted are these: S. cerevisiae bub3 mutant strain, at 50.0 µM, stronger effect = higher value. A digest of the protocol: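 Growth of a checkpoint-deficient yeast mutant is measured after compound exposure. Values represent inhibition relative to vehicle.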
A short description of experiment [6]: NCI Yeast Anticancer Drug Screen. Data for the mlh1 rad18 strain (AID 175). The conditions noted are these: S. cerevisiae mlh1 rad18 strain growth inhibition; at 50.0 µM; stronger effect = higher value. A digest of the protocol:
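Compound-treated yeast growth, normalised to vehicle controls. Strain bears defined DNA repair mutations.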

The panel holds about 79,000 compounds, 15% with a hit somewhere; the sample as a whole holds those more often. Values without a mark were called inactive. The source made the active and inactive calls. No stated cut-off is given here; in the data, active means growth inhibition above about 70%; inactive means the rest. Where a SMILES comes first, the peptide text is derived from it. The star is where a group is joined. Boc = CC(C)(C)OC(=O)*

With `C/C(=C\Cc1cc(O)c(C)cc1O)CC/C=C(\C)Cc1cc(C)co1`, the growth inhibition is -14.9% in experiment [1]; -19.7% in experiment [2]; -35.5% in experiment [3]; 17.9% in experiment [4]; -1.3% in experiment [5]; -8.75% in experiment [6].
For the molecule `CCCCCCCC(=O)N(CC)CC`, the growth inhibition in experiment [1] is 13.5%; in experiment [2], -4.05%; in experiment [3], 25.4%; in experiment [4], -17.1%; in experiment [5], 1.6%; in experiment [6] it was 8.75%.
As to `COC(=O)/C=C/C(=O)N1CC(C)N(C(=O)/C=C/C(=O)OC)CC1C` (centres undefined), the growth inhibition in experiment [1] was -8.45%; in experiment [2], -3.55%; in experiment [3], -9.2%; in experiment [4], 37.4%; in experiment [5], 1.45%; in experiment [6], -14.4%.
As to `Cc1ccsc1/C=N/Nc1nncc2ccccc12`, the growth inhibition was 20.3% in experiment [1]; 5.35% in experiment [2]; 20.6% in experiment [3]; 9.05% in experiment [4]; 30.4% in experiment [5]; 9.7% in experiment [6].
Regarding `O=C(Nc1ccc2c(c1)OCO2)O/N=C\c1ccccn1`, the growth inhibition was 9.15% in experiment [1]; 26.8% in experiment [2]; 17.7% in experiment [3]; 57.4% in experiment [4]; 9.4% in experiment [5]; 42.1% in experiment [6].
As for `Nc1ccn(C2OC(CO)C(O)C2Br)c(=O)n1` (centres undefined), the growth inhibition in experiment [1] is 3.9%; in experiment [2], 8.75%; in experiment [3], 14.2%; in experiment [4] it was -12%; in experiment [5], -10.1%; in experiment [6] it was 14.1%.
For the molecule `O=C(c1ccc(F)cc1)C1CC1`, the growth inhibition is 3.7% in experiment [1]; -17.8% in experiment [2]; 19% in experiment [3]; 9.3% in experiment [4]; -0.95% in experiment [5]; 2.25% in experiment [6].
As to `CNC1(C(N)=O)CCN(Cc2ccccc2)CC1`, the growth inhibition in experiment [1] is -14.7%; in experiment [2] it was -10.3%; in experiment [3] it was -25.8%; in experiment [4], 0.75%; in experiment [5], -3.6%; in experiment [6], -8.35%.
For the molecule `CCCCn1cnc2c(SSc3ncnc4c3ncn4CCCC)ncnc21`, the growth inhibition was -11.6% in experiment [1]; -11.3% in experiment [2]; 5.1% in experiment [3]; 12% in experiment [4]; 22.4% in experiment [5]; 75.7% (active) in experiment [6].
For the molecule `ClCCCCOC1CCCCO1` (centres undefined), the growth inhibition in experiment [1] was -4.6%; in experiment [2], 5.35%; in experiment [3] it was 4.9%; in experiment [4], 2.7%; in experiment [5], -12.7%; in experiment [6], -29.8%.
Consider `NC(=O)c1[nH]cnc1N`, for which the growth inhibition in experiment [1] is 12.6%; in experiment [2], 24.9%; in experiment [3], 10.4%; in experiment [4], 4%; in experiment [5], 23.9%; in experiment [6] it was -58.5%.
For `COc1ccc(C2C/C(=N/O)c3ccccc3O2)cc1` (centres undefined), the growth inhibition in experiment [1] was 16.6%; in experiment [2] it was -7.85%; in experiment [3], 5.85%; in experiment [4], -93.6%; in experiment [5], -7.75%; in experiment [6], 10.1%.
As for `Clc1ccc(-c2csc3nc(-c4cccs4)nn23)cc1`, the growth inhibition is -0.05% in experiment [1]; -16.6% in experiment [2]; 16.6% in experiment [3]; 1.65% in experiment [4]; -6.95% in experiment [5]; -5.3% in experiment [6].
With `CCCCCCCCCCCC(=O)OCCSC#N`, the growth inhibition was -7.45% in experiment [1]; 0.1% in experiment [2]; -2% in experiment [3]; -21.4% in experiment [4]; -0.2% in experiment [5]; 0.05% in experiment [6].
Regarding `CN(C)CCC(C(N)=O)c1ccccc1` (centres undefined), the growth inhibition in experiment [1] is 36.1%; in experiment [2], -1.7%; in experiment [3] it was -3.7%; in experiment [4], 38.9%; in experiment [5], -5.85%; in experiment [6] it was 18.1%.
Regarding `CCC1(C)C(=O)c2ccccc2N(C)C1=O` (centres undefined), the growth inhibition in experiment [1] is -5.55%; in experiment [2], -10.1%; in experiment [3], -9.5%; in experiment [4], -37.9%; in experiment [5] it was 5%; in experiment [6] it was -6.25%.
`CC(=O)Cc1ccc([N+](=O)[O-])cc1`: the growth inhibition in experiment [1] was -0.1%; in experiment [2] it was -9.25%; in experiment [3], -15.9%; in experiment [4], -41.7%; in experiment [5] it was 4.15%; in experiment [6], 12.2%.
Regarding `CC(=O)Cc1ccco1`, the growth inhibition in experiment [1] is 14.5%; in experiment [2] it was -3.35%; in experiment [3], -8.8%; in experiment [4], 22.5%; in experiment [5], -2.2%; in experiment [6], -10.7%.
Consider `CC1(C)OC2COC(CNS(C)(=O)=O)C2O1` (centres undefined), for which the growth inhibition was 12.2% in experiment [1]; -12.2% in experiment [2]; -9.2% in experiment [3]; 5.1% in experiment [4]; 2.85% in experiment [5]; 28.4% in experiment [6].
For the molecule `Nc1nc2c(C(=O)NCc3cccs3)nnn2c2cccc(Cl)c12`, the growth inhibition in experiment [1] was -6.25%; in experiment [2], -1.45%; in experiment [3], -5.35%; in experiment [4] it was 4.2%; in experiment [5] it was -20.3%; in experiment [6] it was 7.05%.
Regarding `COC(CN1C=C(Sc2ccccc2)CC1)OC`, the growth inhibition in experiment [1] was 49.2%; in experiment [2] it was 24.2%; in experiment [3] it was 32.3%; in experiment [4], 13%; in experiment [5] it was 27.5%; in experiment [6] it was 56.2%.
As to `CC(=O)c1sc2c(c1OC(=O)c1ccc(Cl)cc1)c(=O)n(-c1ccccc1)c(=S)n2-c1ccccc1`, the growth inhibition in experiment [1] was 9.55%; in experiment [2], -8.9%; in experiment [3], -11.2%; in experiment [4], 7.95%; in experiment [5], 11.9%; in experiment [6], 9.05%.
As to `CC(C)C(NC(=O)OC(C)(C)C)C(=O)N1CCCC1C(=O)O` (stereo not drawn) (Boc-Val-Pro-OH; configuration not given here), the growth inhibition in experiment [1] was 11.8%; in experiment [2], -1.5%; in experiment [3] it was 18%; in experiment [4] it was 3.3%; in experiment [5], 2.3%; in experiment [6], 5.65%.
As for `CC(=O)C1=C(O)/C(=C/c2ccccc2)NC1=O`, the growth inhibition in experiment [1] is 8.05%; in experiment [2] it was 5.15%; in experiment [3] it was -6.3%; in experiment [4], -35.5%; in experiment [5] it was -13.2%; in experiment [6], -3.2%.
On to `CC(C)N(C(=O)C12C3C4C1C1C2C3C41C(=O)C(C)(C)C)C(C)C` (centres undefined), for which the growth inhibition in experiment [1] was 43%; in experiment [2], 28.9%; in experiment [3], 52%; in experiment [4] it was 61%; in experiment [5] it was 41%; in experiment [6], 50.8%.
As for `COc1ccc(C(=O)/C=C/c2ccc(OCCSCCCCCCCCCCSCCOc3ccc(/C=C/C(=O)c4ccc(OC)cc4)cc3)cc2)cc1`, the growth inhibition is -35% in experiment [1]; -30.1% in experiment [2]; -16.6% in experiment [3]; 3.75% in experiment [4]; -20.2% in experiment [5]; -40.3% in experiment [6].
As to `CC1=C(c2cc(C(=O)Nc3cccc(C(F)(F)F)c3)nc(NC#N)n2)Sc2ccccc2N1`, the growth inhibition in experiment [1] is 17.4%; in experiment [2], 1.2%; in experiment [3], -3.2%; in experiment [4], -2.85%; in experiment [5] it was 2.7%; in experiment [6], 11.8%.
As to `SCc1ccc(CS)s1`, the growth inhibition in experiment [1] was 4.65%; in experiment [2], -1.75%; in experiment [3], -1.65%; in experiment [4] it was 17.8%; in experiment [5], 23.2%; in experiment [6] it was -4.3%.
Consider `Oc1ccc2ccccc2c1Br`, for which the growth inhibition is 45.9% in experiment [1]; 55.5% in experiment [2]; 40.2% in experiment [3]; 26.1% in experiment [4]; 44.2% in experiment [5]; 35.6% in experiment [6].
With `O=C(O)c1cccc(C(=O)O)[n+]1[O-]`, the growth inhibition in experiment [1] is 6.05%; in experiment [2], -22.6%; in experiment [3] it was -17.8%; in experiment [4], 2.4%; in experiment [5] it was -11.8%; in experiment [6] it was -10%.
As for `Cc1cc(=O)oc2c(CNC(CC(C)C)C(=O)O)c(O)ccc12` (centres undefined), the growth inhibition in experiment [1] was -51.9%; in experiment [2], -32.3%; in experiment [3] it was -46.6%; in experiment [4], -16.4%; in experiment [5], -24.8%; in experiment [6] it was -63.1%.
`Nc1ccccc1SC1CCCCC1O` (centres undefined): the growth inhibition is -4.9% in experiment [1]; 2.2% in experiment [2]; -5.3% in experiment [3]; -8.2% in experiment [4]; 3.75% in experiment [5]; -7.15% in experiment [6].
For the molecule `CC(=O)CC(=O)NCCN(C)C`, the growth inhibition is -23.6% in experiment [1]; -43% in experiment [2]; -11.2% in experiment [3]; 5.95% in experiment [4]; -9.3% in experiment [5]; -6.65% in experiment [6].
Regarding `COc1ccc(NC(C)=O)c(O)c1C`, the growth inhibition in experiment [1] was -0.6%; in experiment [2] it was 2.15%; in experiment [3], -17%; in experiment [4], -25.4%; in experiment [5] it was -3.7%; in experiment [6], -12.7%.
With `CC1(C)N=C(N)N=C(N)N1c1ccc(-c2ccccc2)cc1`, the growth inhibition was 2.95% in experiment [1]; 0.9% in experiment [2]; 20.5% in experiment [3]; -0.75% in experiment [4]; 32.5% in experiment [5]; 19.5% in experiment [6].
For `NC(=O)NC(CCl)NC(N)=O`, the growth inhibition is 6.6% in experiment [1]; -5.8% in experiment [2]; -2.05% in experiment [3]; 13.1% in experiment [4]; -3.55% in experiment [5]; -12.3% in experiment [6].
Take `C[n+]1ccc(/C=C/c2c[nH]c3ccccc23)cc1`: the growth inhibition in experiment [1] was 6.25%; in experiment [2], 10.8%; in experiment [3], 3.6%; in experiment [4] it was -1.75%; in experiment [5] it was 5.1%; in experiment [6] it was -8.3%.
For the molecule `O=C1NC(=O)c2c1c1cnn(-c3ccccc3)c1n1cccc21`, the growth inhibition in experiment [1] was 15.1%; in experiment [2], 4.35%; in experiment [3], 25.2%; in experiment [4], -67%; in experiment [5], 1.2%; in experiment [6], 17.7%.
As for `Cc1ccc([N+](=O)[O-])cc1S(=O)(=O)O`, the growth inhibition in experiment [1] was 24.4%; in experiment [2], 13.2%; in experiment [3], 21.8%; in experiment [4] it was 11.7%; in experiment [5] it was 20%; in experiment [6] it was 2.45%.
